In the supplement of paper PMC12350171:
Where a name gives a salt, the structure may show the parent alone. A number with no mark means an inactive call.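 The calls were made as follows: active = AUC significantly below DMSO controls by Student t-fit with adjusted P under 0.01; inactive = not significantly reduced.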

System: Haemophilus parainfluenzae
Assay: growth AUC normalised to DMSO control (fraction of control); higher = less growth inhibition, active = hit call of the paper
Conditions: 20 µM
Procedure, shortened: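 Hemin and NAD were added to the medium for Haemophilus parainfluenzae. All pathogens, after two anaerobic passages, were inoculated at a starting OD578 of 0.01 into pre-reduced mGAM plates with 20 μM compound and 1% DMSO under breathable seals, and OD578 was read hourly for 24 h in three biological replicates. AUC of each growth curve was obtained with the trapezoidal rule up to the exponential-to-stationary transition and normalised to DMSO controls from the same plate.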

Row | SMILES | growth AUC normalised to DMSO control
1 | O=c1[nH]c(=O)n([C@H]2C[C@H](O)[C@@H](CO)O2)cc1I [Idoxuridine] | 0.942
2 | COc1cc(C(=O)NS(=O)(=O)c2ccccc2C)ccc1Cc1cn(C)c2ccc(NC(=O)OC3CCCC3)cc12 [Zafirlukast] | 0.825
3 | NC12CC3CC(CC(C3)C1)C2 [Adamantamine fumarate] | 1.05
4 | C[C@H]1C[C@H]2[C@@H]3CCC4=CC(=O)C=C[C@]4(C)[C@@]3(F)[C@@H](O)C[C@]2(C)[C@@]1(O)C(=O)CO [Betamethasone] | 0.974
5 | CN1CCCCC1CCN1c2ccccc2Sc2ccc([S+](C)[O-])cc21 (centres undefined) [Mesoridazine besylate] | 0.987
6 | CC1(C)S[C@@H]2[C@H](NC(=O)[C@H](NC(=O)N3CCNC3=O)c3ccccc3)C(=O)N2[C@H]1C(=O)O [Azlocillin sodium salt] | 0.0396 (active)
7 | COc1cc2ncnc(Nc3ccc(F)c(Cl)c3)c2cc1OCCCN1CCOCC1 [Gefitinib] | 0.971
8 | CC[C@H](C)C(=O)O[C@H]1CCC=C2C=C[C@H](C)[C@H](CC[C@@H]3C[C@@H](O)CC(=O)O3)[C@H]21 [Mevastatin] | 0.978
9 | C=CCc1ccccc1OCC(O)CNC(C)C (centres undefined) [Alprenolol hydrochloride] | 1.06
10 | CCN1CCCC(OC(=O)C(c2ccccc2)c2ccccc2)C1 (centres undefined) [Piperidolate hydrochloride] | 1.05
11 | CCN[C@H]1CN(CCCOC)S(=O)(=O)c2sc(S(N)(=O)=O)cc21 [Brinzolamide] | 0.946
12 | CN(C)CCC=C1c2ccccc2CCc2ccccc21 [Amitryptiline hydrochloride] | 0.958
13 | CCc1cccc2c3c([nH]c12)C(CC)(CC(=O)O)OCC3 (centres undefined) [Etodolac] | 1.02
14 | CC1(C)O[C@@H]2C[C@H]3[C@@H]4C[C@H](F)C5=CC(=O)CC[C@]5(C)[C@H]4[C@@H](O)C[C@]3(C)[C@]2(C(=O)CO)O1 [Flurandrenolide] | 1.03
15 | C[N+]1(CCCCC[N+]2(C)CCCC2)CCCC1 [Pentolinium bitartrate] | 0.96
16 | Nc1ncnc2c1ncn2C1OC(COP(=O)(O)O)C(O)C1O (centres undefined) [Adenosine 5'-monophosphate monohydrate] | 0.982
17 | C#C[C@]1(O)CC[C@H]2[C@@H]3CCC4=Cc5oncc5C[C@]4(C)[C@H]3CC[C@@]21C [Danazol] | 0.908
18 | CCOC(=O)[C@H](CCc1ccccc1)N[C@H]1CCc2ccccc2N(CC(=O)O)C1=O [Benazepril hydrochloride] | 0.995
19 | CN1CCCC(n2nc(Cc3ccc(Cl)cc3)c3ccccc3c2=O)CC1 (centres undefined) [Azelastine hydrochloride] | 0.994
20 | Cc1cccc(C)c1NC(=O)C(C)N (centres undefined) [Tocainide hydrochloride] | 0.99

Row | SMILES | growth AUC normalised to DMSO control
21 | C=C1C[C@H]2[C@@H]3C=C(C)C4=CC(=O)CC[C@]4(C)[C@H]3CC[C@]2(C)[C@@]1(OC(C)=O)C(C)=O [Melengestrol acetate] | 1.06
22 | CCC1(c2ccccc2)NC(=O)N(C)C1=O (centres undefined) [Mephenytoin] | 1.04
23 | CCCNC(C)C(=O)Nc1ccccc1C (centres undefined) [Prilocaine hydrochloride] | 1.01
24 | CCCSc1ccc2[nH]c(NC(=O)OC)nc2c1 [Albendazole] | 1.08
25 | NS(=O)(=O)Cc1noc2ccccc12 [Zonisamide] | 0.981
26 | CN(C)CCN(Cc1ccc(Cl)cc1)c1ccccn1 [Chloropyramine hydrochloride] | 1.03
27 | CC(=O)O[C@]1(C(C)=O)CC[C@H]2[C@@H]3C=C(Cl)C4=CC(=O)[C@@H]5C[C@@H]5[C@]4(C)[C@H]3CC[C@@]21C [Cyproterone acetate] | 1.01
28 | O=C1NCCN1c1ncc([N+](=O)[O-])s1 [Niridazole] | 0.392 (active)
29 | Nc1nc(=S)c2ncn([C@@H]3O[C@H](CO)[C@@H](O)[C@H]3O)c2[nH]1 [Thioguanosine] | 0.973
30 | CN1[C@@H]2CC[C@H]1C[C@@H](OC(c1ccccc1)c1ccccc1)C2 [Benztropine mesylate] | 1
31 | CCCC(=O)Nc1ncnc2c1ncn2[C@@H]1O[C@@H]2COP(=O)(O)O[C@H]2[C@H]1OC(=O)CCC [Bucladesine sodium salt] | 1
32 | O=C(O)c1cc(/N=N/c2ccc(S(=O)(=O)Nc3ccccn3)cc2)ccc1O [Sulfasalazine] | 1.04
33 | CCCc1nn(C)c2c(=O)[nH]c(-c3cc(S(=O)(=O)N4CCN(C)CC4)ccc3OCC)nc12 [Sildenafil] | 1.1
34 | Cn1c(=O)c2nc[nH]c2n(C)c1=O [Theophylline monohydrate] | 0.98
35 | O=C(N[C@H](CO)[C@H](O)c1ccc([N+](=O)[O-])cc1)C(Cl)Cl [Chloramphenicol] | 0.0445 (active)
36 | O=C(O)CCC(=O)c1ccc(-c2ccccc2)cc1 [Fenbufen] | 0.905
37 | OCCN(CCO)c1nc(N2CCCCC2)c2nc(N(CCO)CCO)nc(N3CCCCC3)c2n1 [Dipyridamole] | 0.993
38 | COC(=O)Nc1nc2cc(C(=O)c3ccc(F)cc3)ccc2[nH]1 [Flubendazol] | 1.02
39 | CN(C)/N=N/c1[nH]cnc1C(N)=O [Dacarbazine] | 0.999
